Laboratory results: the supplement of paper PMC11624193, “Coupling cellular drug-target engagement to downstream pharmacology with CeTEAM” (Nature Communications, 2024)
Where a name gives a salt, the structure may show the parent alone. Unmarked numbers belong to inactive results.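 Rule for the calls: active = log2 fold change beyond 2 SD from the library mean after excluding viability outliers; inactive = within 2 SD.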

The molecules below were run against PARP1 L713F-nLuc biosensor (HCT116) (UniProt P09874) (assay: PARP1 L713F-nLuc/akaLuc ratio relative to DMSO control (biosensor stabilization) (fold change); higher = more PARP1 biosensor stabilization (target engagement / stabilizer), active = hit call of the paper). Details: stock concentration (mM; final µM = stock mM x 1): 10; 24 h.
Sequence of PARP1 L713F-nLuc biosensor (HCT116) (P09874 whole entry L713F, looked up): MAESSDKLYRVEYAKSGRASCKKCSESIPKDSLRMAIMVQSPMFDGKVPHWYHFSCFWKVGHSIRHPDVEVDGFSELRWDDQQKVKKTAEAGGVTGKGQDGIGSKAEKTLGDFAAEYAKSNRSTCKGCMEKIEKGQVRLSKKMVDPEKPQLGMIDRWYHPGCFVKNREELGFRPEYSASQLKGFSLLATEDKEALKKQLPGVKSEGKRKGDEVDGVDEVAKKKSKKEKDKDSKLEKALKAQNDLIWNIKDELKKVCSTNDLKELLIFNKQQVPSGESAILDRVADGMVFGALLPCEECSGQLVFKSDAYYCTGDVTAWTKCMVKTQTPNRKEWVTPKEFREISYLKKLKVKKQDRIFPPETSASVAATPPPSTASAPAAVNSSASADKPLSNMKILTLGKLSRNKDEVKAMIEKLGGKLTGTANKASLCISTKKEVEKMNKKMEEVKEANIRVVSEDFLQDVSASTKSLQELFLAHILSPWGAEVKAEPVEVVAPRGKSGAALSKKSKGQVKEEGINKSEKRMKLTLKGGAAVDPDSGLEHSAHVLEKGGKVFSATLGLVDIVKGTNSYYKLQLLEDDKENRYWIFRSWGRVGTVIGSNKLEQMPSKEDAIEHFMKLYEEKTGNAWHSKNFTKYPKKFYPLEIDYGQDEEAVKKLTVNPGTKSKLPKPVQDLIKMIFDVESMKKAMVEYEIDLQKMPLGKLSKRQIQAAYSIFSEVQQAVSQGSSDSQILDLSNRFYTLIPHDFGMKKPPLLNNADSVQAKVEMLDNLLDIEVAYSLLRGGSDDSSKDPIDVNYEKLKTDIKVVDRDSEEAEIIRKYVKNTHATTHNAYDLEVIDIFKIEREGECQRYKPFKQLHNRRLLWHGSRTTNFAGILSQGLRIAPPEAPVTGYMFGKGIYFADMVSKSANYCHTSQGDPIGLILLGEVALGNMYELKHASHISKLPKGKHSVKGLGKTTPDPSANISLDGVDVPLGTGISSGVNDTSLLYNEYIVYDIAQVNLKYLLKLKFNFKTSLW

Compound	PARP1 L713F-nLuc/akaLuc ratio
Cc1nc2cccc(N)c2c(=O)n1C1CCC(=O)NC1=O (stereo not drawn) [Avadomide(CC-122)]	0.983
Nc1nc(Nc2ccc(S(N)(=O)=O)cc2)nn1C(=O)c1c(F)cccc1F	0.483
COc1ccc(NC(=O)c2ccc(NC3=C(C)C(=O)CC3)c(Cl)c2)cc1	0.879
COc1c(O)cc2oc(-c3ccccc3)cc(=O)c2c1O [Oroxylin A]	0.838
Cc1cc(Nc2nc(N[C@@H](C)c3ccc(F)cc3)c(C#N)cc2F)n[nH]1	13.6 (active)
N=C(N)NC(=N)NCCc1ccccc1 [Phenformin (hydrochloride)]	0.696
O=C(c1cccc(Br)c1)N1CCC(N2CCCC2)CC1	0.886
COc1cc2c(Nc3ccc(NC(=O)c4ccccc4)cc3)ncnc2cc1OCCCN1CCOCC1	0.809
CN1CCN(c2ccc3nc(-c4ccc5nc(-c6cccc(OCCCC(=O)NCCCN=[N+]=[N-])c6)[nH]c5c4)[nH]c3c2)CC1 [Targapremir-210]	1.46
S=C(NCc1ccc2c(c1)OCO2)N1CCN(c2ncnc3c2oc2ccccc23)CC1 [Amuvatinib (MP-470)]	0.659
CNc1nc(Nc2cn(C(C)(C)C#N)nc2C)ncc1C(F)(F)F	0.811
Cc1cc(Nc2cc(CN3CCOCC3)c3nc(C)c(Cc4ccc(Cl)cc4F)n3n2)n[nH]1 [Gandotinib]	1.75
CO[C@H]1C(=O)[C@]2(C)[C@@H](OC)C[C@H]3OC[C@@]3(OC(C)=O)[C@H]2[C@H](OC(=O)c2ccccc2)[C@]2(O)C[C@H](OC(=O)[C@H](O)[C@@H](NC(=O)OC(C)(C)C)c3ccccc3)C(C)=C1C2(C)C [Cabazitaxel]	1.2
Cn1cccc1/C=C1\C(=O)NC(=O)c2ccccc21	3.34 (active)
CCc1cc2c(cc1N1CCC(N3CCOCC3)CC1)C(C)(C)c1[nH]c3cc(C#N)ccc3c1C2=O	2.06
Cc1nc(N)nc(N)c1-c1ccc(Cl)c(Cl)c1 [Metoprine]	0.685
Clc1ccc(Nc2nnc(Cc3ccncc3)c3ccccc23)cc1 [Vatalanib (PTK787) 2HCl]	0.831
CO[C@H]1C[C@@H]2CC[C@@H](C)[C@@](O)(O2)C(=O)C(=O)N2CCCC[C@H]2C(=O)O[C@H]([C@H](C)C[C@@H]2CC[C@@H](O)[C@H](OC)C2)CC(=O)[C@H](C)/C=C(\C)[C@@H](O)[C@@H](OC)C(=O)[C@H](C)C[C@H](C)/C=C/C=C/C=C/1C [Rapamycin (Sirolimus)]	0.6
Cc1ccc(-n2nc(C(C)(C)C)cc2NC(=O)Nc2ccc(OCCN3CCOCC3)c3ccccc23)cc1 [Doramapimod (BIRB 796)]	0.671
CC(C)n1cnc2c(NCCc3ccc(O)cc3)nc(-c3csc4ccccc34)nc21 [StemRegenin 1 (SR1)]	0.788
CO[C@H]1C[C@@H]2CC[C@@H](C)[C@@](O)(O2)C(=O)C(=O)N2CCCC[C@H]2C(=O)O[C@H]([C@H](C)C[C@@H]2CC[C@@H](OP(C)(C)=O)[C@H](OC)C2)CC(=O)[C@H](C)/C=C(\C)[C@@H](O)[C@@H](OC)C(=O)[C@H](C)C[C@H](C)/C=C/C=C/C=C/1C [Ridaforolimus (Deforolimus, MK-8669)]	1.7
O=C(CC[C@H](NC(=O)OCc1ccccc1)C(=O)O)NCCCC[C@H](NC(=O)OCc1ccccc1)C(=O)Nc1ccccc1	1.06
C#Cc1cccc(Nc2ncnc3cc(OCCOC)c(OCCOC)cc23)c1 [Erlotinib]	0.565
COc1ccc(C2CC(c3ccccc3)=NN2c2ccc(S(N)(=O)=O)cc2)cc1 (stereo not drawn)	1.29
CCCCOc1ccc(CC(=O)NO)cc1 [Bufexamac]	1.03
O=c1ncccn1[C@@H]1O[C@H](CO)[C@@H](O)[C@H]1O [Zebularine]	0.711
C[C@H](Nc1ncnc2[nH]cnc12)c1cc2ccc(F)cc2nc1-c1ccccn1	0.767
CCN(C(=O)c1cc(F)ccc1Oc1cncnc1N1CC2(CCN(C[C@H]3CC[C@H](NS(=O)(=O)CC)CC3)CC2)C1)C(C)C	0.797
